Assay results reported in PubChem BioAssay.
Calls of active or inactive are those of the source. Unless noted, how the calls were made is not given here.

Tests used:
[1] = resazurin metabolic signal in HepG2 cells – cell-based, resazurin fluorescence, 24 h, PK04 Diversity Set, profiling panel (AID 1172); conditions: HepG2 viability, higher = more signal; further: test concentration not given here
[2] = budding yeast growth changes without added modifier – OD600, strain BY4716, 24 h, basal condition, primary screen (AID 1173); conditions: S. cerevisiae BY4716 growth, OD600, 24 h; higher = more signal, called active from +8 up or from −8 down
[3] = viability profiling in MM1S myeloma cells – cell-based, resazurin fluorescence, basal, 24 h, PK04 Diversity Set, profiling panel (AID 1174); conditions: higher = more signal, called active from +8 up or from −8 down;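 further: MM1S multiple myeloma cell line; test concentration not given here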
[4] = molecular target: Dihydroorotate dehydrogenase (quinone), mitochondrial (Plasmodium falciparum (isolate 3D7)) (UniProt Q08210); experiment: inhibition of P. falciparum DHODH – biochemical, C-terminal His tag, absorbance 600 nm, primary screen (AID 1175); conditions: PfDHODH enzyme, DCIP absorbance 600 nm; higher = more signal, called active from +8 up or from −8 down;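 further: recombinant parasite enzyme with a five histidine tag at its C terminus; test concentration not given here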
[5] = inhibition of PAO1 biofilm formation – strain PAO1, LB-PBS medium, absorbance 600 nm, primary screen (AID 1176); further: test concentration not given here; conditions: P. aeruginosa PAO1 growth/biofilm, A600, 12 h; higher = more signal
[6] = growth modulation of vineyard yeast isolate – strain RM11-1a, OD600, basal, 24 h, primary screen (AID 1177);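 further: cultures grown under basal conditions with no added stressor; test concentration not given here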; conditions: S. cerevisiae RM11-1a growth, OD600, 24 h; higher = more signal, called active from +8 up or from −8 down
[7] = growth of efflux-deficient E. coli DRC39 – strain DRC39, OD650, 24 h, E. coli filamentation inducers, primary screen (AID 1178);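 further: growth measured as culture turbidity by optical density at 650 nm; test concentration not given here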; conditions: E. coli DRC39 acrAB, higher = more signal, called active from +8 up or from −8 down
[8] = growth of efflux-deficient E. coli DRC39 – strain DRC39, OD650, 48 h, E. coli filamentation inducers, primary screen (AID 1179);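 further: screen aims at cell division blockers that make cells filament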; conditions: E. coli DRC39 delta-acrAB growth, higher = more signal, called active from +8 up or from −8 down
[9] = viability profiling in RPMI8226 myeloma cells – cell-based, resazurin fluorescence, basal, 24 h, PK04 Diversity Set, profiling panel (AID 1180); conditions: higher = more signal;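 further: RPMI8826 multiple myeloma cell line at 5000 cells per well; test concentration not given here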
[10] = molecular target: E3 ubiquitin-protein ligase XIAP (Homo sapiens) (UniProt P98170); experiment: small molecules binding XIAP protein – biophysical, small-molecule microarray, fluorescence 635 nm, primary screen (AID 1181); conditions: higher = more signal;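 further: score merges 667 nm emission and signal to noise over triplicate slides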
Sequence of E3 ubiquitin-protein ligase XIAP (Homo sapiens) (P98170 whole entry, looked up): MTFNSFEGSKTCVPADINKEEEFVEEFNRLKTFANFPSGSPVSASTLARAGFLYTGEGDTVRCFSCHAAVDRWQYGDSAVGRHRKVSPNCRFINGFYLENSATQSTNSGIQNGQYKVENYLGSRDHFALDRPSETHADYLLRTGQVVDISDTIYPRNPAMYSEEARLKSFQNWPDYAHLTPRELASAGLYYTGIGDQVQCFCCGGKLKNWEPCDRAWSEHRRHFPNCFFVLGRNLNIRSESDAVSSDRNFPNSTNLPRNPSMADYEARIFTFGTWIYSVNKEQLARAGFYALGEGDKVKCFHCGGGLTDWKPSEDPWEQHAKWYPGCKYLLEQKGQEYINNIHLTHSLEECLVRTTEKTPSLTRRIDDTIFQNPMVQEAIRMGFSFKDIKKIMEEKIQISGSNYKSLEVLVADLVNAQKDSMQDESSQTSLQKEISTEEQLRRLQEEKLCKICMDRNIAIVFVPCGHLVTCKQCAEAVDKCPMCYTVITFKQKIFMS

Sequence of Dihydroorotate dehydrogenase (quinone), mitochondrial (Plasmodium falciparum (isolate 3D7)) (Q08210 whole entry, looked up): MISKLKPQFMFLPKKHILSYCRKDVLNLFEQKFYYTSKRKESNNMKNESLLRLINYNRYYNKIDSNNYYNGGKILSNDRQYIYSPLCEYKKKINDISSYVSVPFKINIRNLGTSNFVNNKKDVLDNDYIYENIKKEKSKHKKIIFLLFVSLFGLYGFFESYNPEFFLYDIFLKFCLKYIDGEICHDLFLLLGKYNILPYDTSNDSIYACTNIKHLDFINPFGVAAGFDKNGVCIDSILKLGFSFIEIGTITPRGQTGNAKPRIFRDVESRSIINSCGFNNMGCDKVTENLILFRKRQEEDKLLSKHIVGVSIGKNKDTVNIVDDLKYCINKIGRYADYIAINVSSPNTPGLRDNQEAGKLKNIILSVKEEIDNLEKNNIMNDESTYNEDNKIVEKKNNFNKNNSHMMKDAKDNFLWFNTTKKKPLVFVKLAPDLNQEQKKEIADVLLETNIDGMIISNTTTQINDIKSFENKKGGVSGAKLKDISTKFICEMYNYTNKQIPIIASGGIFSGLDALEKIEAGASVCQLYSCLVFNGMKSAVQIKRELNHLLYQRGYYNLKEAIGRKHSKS

Row | SMILES | z-score [1] | z-score [2] | z-score [3] | composite z-score [4] | z-score [5] | z-score [6] | z-score [7] | z-score [8] | z-score [9] | composite z-score [10]
1 | NC(=O)NCC#Cc1ccc2c(c1)[C@]1(C(=O)N2)[C@H](c2ccc(O)cc2)N2[C@H](c3ccccc3)[C@H](c3ccccc3)OC(=O)[C@H]2[C@@H]1C(=O)O | 0.587 | 0.453 (inactive) | 0.277 (inactive) | -0.268 (inactive) | 0.237 (inactive) | 0.726 (inactive) | -0.338 (inactive) | -0.176 (inactive) | 0.772 | 0.0975
2 | CC1CC/C=C\[C@H]2OC34C=CCN(Cc5ccccc5)C(=O)[C@H]3N(CCCO)C(=O)[C@@H]4C2C(=O)O1 (stereo not given in full) | -0.385 | -0.739 (inactive) | 0.0639 (inactive) | -0.311 (inactive) | -0.0963 (inactive) | -0.52 (inactive) | 1.02 (inactive) | 0.568 (inactive) | 0.44 | -0.176
3 | CCCCCCc1nc(-c2cc(C)c(OC)c(C)c2)cc2c1[Si](C(C)C)(C(C)C)OC2 | -0.206 | -1.09 (inactive) | 0.401 (inactive) | -3.17 (inactive) | -0.747 (inactive) | -0.493 (inactive) | 0.615 (inactive) | 0.641 (inactive) | -0.11 | 0.0537
4 | COc1cc2c(cc1OC)CN(C(=O)[C@@H]1[C@H]3C(=O)O[C@H](c4ccccc4)[C@H](c4ccccc4)N3[C@H](c3ccccc3OCCO)[C@@]13C(=O)Nc1ccc(C#CCCO)cc13)CC2 | 0.0986 | 1.28 (inactive) | -0.0469 (inactive) | 0.379 (inactive) | 2.35 (inactive) | 1.98 (inactive) | 0.158 (inactive) | 0.793 (inactive) | 0.43 | 0.271
5 | C=C(CCCC)/C(=C/C[C@H](OC(C)=O)c1ccccc1OCCO)c1cc(C(=O)OC)ccc1OC | -0.0696 | -0.863 (inactive) | 0.911 (inactive) | -2.1 (inactive) | -0.824 (inactive) | -0.0572 (inactive) | 0.427 (inactive) | 0.257 (inactive) | 0.682 | -0.28
6 | CCOC(=O)C[C@H]1[C@H](OC(=O)c2ccc(C(=O)c3ccccc3)cc2)[C@@H](NC(=O)c2ccccc2)c2cc(OCCCO)ccc2N1C(=O)Cc1ccc(OC)cc1 | 0.844 | 0.0931 (inactive) | 0.399 (inactive) | 0.107 (inactive) | 0.62 (inactive) | 0.17 (inactive) | 0.722 (inactive) | 0.419 (inactive) | 0.702 | -0.102
7 | CC(C)C[C@@H]1NC(=O)[C@@H]2C[C@H](C(=O)O)[C@H](c3cccc(OCCO)c3)N2C1=O | -0.314 | -0.0664 (inactive) | 0.254 (inactive) | -1.16 (inactive) | -0.447 (inactive) | -0.747 (inactive) | 0.398 (inactive) | -0.263 (inactive) | 0.294 | -0.059
8 | C#C[C@H](O[Si](C#Cc1ccc(Oc2ccccc2)cc1)(C(C)C)C(C)C)c1ccccc1 | -1.03 | -12.7 (active) | -0.675 (inactive) | -0.289 (inactive) | 0.702 (inactive) | 0.619 (inactive) | -0.363 (inactive) | -0.172 (inactive) | -1.73 | -0.132
9 | C=CCC(OC(C)=O)[C@@H]1[C@@H](N(Cc2cccc3ccccc23)C(=O)c2ccc(-c3ccccc3)cc2)c2cc(OCCCO)ccc2N1C(=O)c1ccc2ccccc2c1 (stereo not given in full) | 0.256 | 1.04 (inactive) | 0.163 (inactive) | -0.149 (inactive) | 0.845 (inactive) | 0.132 (inactive) | 0.0986 (inactive) | 0.295 (inactive) | 1.23 | 0.0463
10 | CN1C(=O)C2C=CC(C(O)C3CC=CCC3)N(N(c3ccccc3)c3ccccc3)C2C1=O (stereo not given) | 0.129 | 1.16 (inactive) | -1.17 (inactive) | -0.0647 (inactive) | 0.599 (inactive) | 0.595 (inactive) | -0.486 (inactive) | 0.364 (inactive) | -1.06 | -0.269
11 | COc1ccc(CCNC(=O)[C@@H]2c3ccccc3C(=O)N(Cc3ccccc3Cl)[C@H]2c2ccc(CO)cc2)cc1 | 0.891 | -0.541 (inactive) | 0.258 (inactive) | 0.0856 (inactive) | 0.416 (inactive) | 0.394 (inactive) | -0.258 (inactive) | -0.457 (inactive) | 0.883 | -0.102
12 | CC(C)=CCN[C@H](CO)c1ccccc1 | -0.347 | -6.22 (inactive) | -0.362 (inactive) | -2.14 (inactive) | -0.517 (inactive) | -0.17 (inactive) | -0.387 (inactive) | -1.49 (inactive) | -0.974 | 0.213
13 | CN(C)C(=O)[C@]1(Cc2ccccc2N=[N+]=[N-])N=C(c2ccc(OCCCO)cc2)O[C@@H]1c1ccccc1N=[N+]=[N-] | -1.08 | -1.57 (inactive) | -2.65 (inactive) | -0.828 (inactive) | 0.438 (inactive) | 0.667 (inactive) | 1.01 (inactive) | 2.07 (inactive) | -3.87 | -0.178
14 | CC(C)OC(=O)C=C1C[C@@H](c2ccccn2)O[C@@H](c2ccccn2)O1 | -0.802 | -1.97 (inactive) | -0.377 (inactive) | 0.409 (inactive) | 0.0362 (inactive) | -0.391 (inactive) | -0.471 (inactive) | 0.115 (inactive) | -0.474 | 0.462
15 | [N-]=[N+]=Nc1ccccc1[C@@H]1OC(c2ccc(OCCCO)cc2)=N[C@]1(Cc1ccccc1)C(=O)N1CCOCC1 | -0.601 | -0.294 (inactive) | -1.6 (inactive) | 0.291 (inactive) | -0.0279 (inactive) | 0.857 (inactive) | 0.266 (inactive) | -0.412 (inactive) | -1.58 | -0.0062
16 | C=CC[C@@]1(C(=O)NCCN2CCOCC2)N=C(c2ccc(OCCCO)cc2)O[C@@H]1c1ccccc1N=[N+]=[N-] | -0.1 | -0.0089 (inactive) | -1.05 (inactive) | 1.61 (inactive) | 1.61 (inactive) | 2.17 (inactive) | 0.2 (inactive) | -0.0194 (inactive) | -0.614 | 0.107
17 | C=C(CCCC)/C(=C/C[C@H](OC(=O)c1ccncc1)c1ccccc1OCCO)c1cnc2ccccc2c1 | 0.381 | -0.0677 (inactive) | -1.07 (inactive) | -2.03 (inactive) | 1.23 (inactive) | -0.254 (inactive) | 0.133 (inactive) | 0.126 (inactive) | -0.64 | -0.252
18 | CN1C(=O)C2C=CC(C(O)c3ccc([N+](=O)[O-])cc3)N(N3CCCCC3)C2C1=O (stereo not given) | -0.777 | 0.217 (inactive) | -0.51 (inactive) | 0.0871 (inactive) | 0.711 (inactive) | 0.189 (inactive) | -0.884 (inactive) | -1.24 (inactive) | -0.85 | 0.384
19 | COc1ccccc1CN1C(=O)c2ccccc2[C@@]2(Cc3ccccc3N(CC(C)C)C2=O)[C@@H]1c1ccc(CO)cc1 | -0.593 | 0.0849 (inactive) | -0.681 (inactive) | -0.359 (inactive) | 0.332 (inactive) | -1.04 (inactive) | -0.169 (inactive) | -0.0353 (inactive) | -0.564 | 0.0957
20 | CC(CO)N1C(=O)[C@@H]2C3C(=O)OCCC/C=C\[C@H]3OC23C=CCN(C(C)(C)C)C(=O)[C@@H]13 (stereo not given in full) | -0.181 | -0.382 (inactive) | -0.261 (inactive) | -4.03 (inactive) | 0.727 (inactive) | -0.0192 (inactive) | 0.855 (inactive) | 0.956 (inactive) | -0.178 | 0.801
21 | O=C1C[C@@](C(=O)NC2CC2)(c2ccc([N+](=O)[O-])cc2)[C@@H](c2ccc(CO)cc2I)N1C1CCCCC1 | 0.0684 | -0.466 (inactive) | -0.191 (inactive) | -0.716 (inactive) | 0.512 (inactive) | -0.0222 (inactive) | 0.149 (inactive) | -0.528 (inactive) | -0.538 | 0.123
22 | O=C1c2ccccc2[C@](Cc2ccccc2I)(C(=O)NCCN2CCOCC2)[C@H](c2ccc(CO)cc2)N1Cc1ccccc1Cl | -0.322 | -0.935 (inactive) | 0.618 (inactive) | -0.0768 (inactive) | 0.916 (inactive) | -0.0576 (inactive) | 0.768 (inactive) | -0.108 (inactive) | 0.304 | -0.102
23 | COC(=O)[C@@]1(Cc2ccc(F)cc2)[C@H]2c3cc(C(=O)N(C)C)n(Cc4cc(F)c(F)c(F)c4)c3C[C@H]2CN1C(=O)c1ccccc1 | -2.13 | 1.56 (inactive) | -1.97 (inactive) | 0.349 (inactive) | 0.15 (inactive) | 1.16 (inactive) | -0.194 (inactive) | 0.38 (inactive) | -3.47 | 0.157
